Paper PMC4336329 (PLoS ONE, 2015)
Screen size: about 310,000 compounds; about 14,000 (4.5%) showed an effect of 50% or more. Effects have a minus sign here. Many of the other results were omitted from the sample, so strong results are more common in it than they were.

Biological target: human ether-à-go-go-related gene (hERG) potassium channel (human, UniProt Q12809)
Assay: primary screen, population patch clamp on CHO cells stably expressing hERG; higher = less effect of the substance
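Also: peak tail current of the secondary pulse compared with the same well before compound.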

Sequence of human ether-à-go-go-related gene (hERG) potassium channel (Q12809 whole entry, looked up): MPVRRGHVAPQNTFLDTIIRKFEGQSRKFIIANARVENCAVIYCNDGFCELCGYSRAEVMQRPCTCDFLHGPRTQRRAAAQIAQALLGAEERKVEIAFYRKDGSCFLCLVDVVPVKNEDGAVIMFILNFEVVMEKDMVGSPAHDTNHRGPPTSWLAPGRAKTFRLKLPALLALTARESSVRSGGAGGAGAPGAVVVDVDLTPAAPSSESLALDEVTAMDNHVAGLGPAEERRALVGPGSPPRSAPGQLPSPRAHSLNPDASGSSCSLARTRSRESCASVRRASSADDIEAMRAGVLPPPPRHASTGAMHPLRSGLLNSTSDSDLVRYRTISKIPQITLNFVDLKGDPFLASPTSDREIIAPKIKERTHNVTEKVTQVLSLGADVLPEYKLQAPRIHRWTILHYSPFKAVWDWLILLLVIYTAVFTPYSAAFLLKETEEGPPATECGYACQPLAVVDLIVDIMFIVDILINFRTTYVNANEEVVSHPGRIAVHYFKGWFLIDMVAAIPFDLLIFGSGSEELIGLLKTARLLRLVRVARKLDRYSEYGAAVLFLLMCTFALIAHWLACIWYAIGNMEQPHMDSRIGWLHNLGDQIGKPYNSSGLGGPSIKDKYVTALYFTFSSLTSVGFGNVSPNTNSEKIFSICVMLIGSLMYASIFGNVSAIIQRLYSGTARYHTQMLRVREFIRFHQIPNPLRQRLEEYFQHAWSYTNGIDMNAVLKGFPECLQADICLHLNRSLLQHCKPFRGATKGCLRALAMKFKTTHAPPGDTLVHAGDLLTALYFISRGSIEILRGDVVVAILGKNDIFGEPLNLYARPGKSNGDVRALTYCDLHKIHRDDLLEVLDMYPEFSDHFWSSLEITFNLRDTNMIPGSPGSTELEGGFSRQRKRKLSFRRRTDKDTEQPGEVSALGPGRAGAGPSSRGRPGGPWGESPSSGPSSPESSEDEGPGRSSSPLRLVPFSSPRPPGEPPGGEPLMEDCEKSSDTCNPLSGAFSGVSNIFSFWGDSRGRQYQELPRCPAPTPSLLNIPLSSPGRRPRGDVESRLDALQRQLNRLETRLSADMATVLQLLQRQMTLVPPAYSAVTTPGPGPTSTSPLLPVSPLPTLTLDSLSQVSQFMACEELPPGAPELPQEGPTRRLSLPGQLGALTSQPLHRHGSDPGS

Row | SMILES | hERG current change (%, negative = inhibition) at 10uM
1 | Cc1ccc(NC(=O)CN2CCCC2)cc1.Cl | 19.1%
2 | COc1ccc(-n2cc(CNCCCn3ccnc3)c(-c3ccccc3Cl)n2)cc1 | -44.9%
3 | Clc1ccc(C[n+]2cc(-c3ccc(Cl)cc3)n3c2CCC3)cc1.[Cl-] | -61.9%
4 | CCOc1ccc(C(C(=O)NC2CCCC2)N(CCCO)C(=O)c2ccc(-c3ccccc3)[nH]2)cc1 (stereo not shown) | -61.6%
5 | Cl.OC1(c2ccccc2)CCN(Cc2ccccc2)C2CCCCC21 (stereo not shown) | -15.6%
6 | O=C(c1cc2cc([N+](=O)[O-])ccc2oc1=O)N1CCN(C2CCCCC2)CC1 | -72.5%
7 | C/C=C(\C)CN1CCC(n2nccc2NC(=O)CCOc2ccccc2)CC1 | -31.5%
8 | CCOC(=O)C1=C(COC(=O)CCOc2ccccc2C)NC(=O)NC1C (stereo not shown) | -28.4%
9 | COc1ccccc1Nc1nnc(SCC(=O)N2CCCC2=O)s1 | -11.4%
10 | COc1ccc(Nc2nnc(-c3ccc(O)cc3)c3ccccc23)cc1 | -64.8%
11 | COc1ccc2cc(C(=O)C3CCCN(C(=O)c4csnn4)C3)ccc2c1 (stereo not shown) | -13.2%
12 | COc1ccc(C(=O)N/C(=C\c2ccccc2)C(=O)NCCCn2ccnc2)cc1 | -55.8%
13 | COc1cc2c(c(OC)c1OC)-c1ccc(O)c(=O)cc1[C@@H](N)CC2 | -11.8%
14 | CCc1ccccc1NC(=S)N(Cc1cccnc1)Cc1ccco1 | -18.8%
15 | O=C(NCc1ccc2c(c1)OCO2)c1ccc(CN2CCOCC2)cc1 | 15.3%
16 | COc1ccc(NC(=O)C/C(C)=N/NC(=O)c2ccco2)c([N+](=O)[O-])c1 | -33.9%
17 | CC1(C)C(=O)NCCN1C(=O)CC1C(=O)NCCN1CC(c1ccccc1)c1ccccc1 (stereo not shown) | 12%
18 | CCNC(=O)CC1C(=O)N(c2ccc(C)cc2)C(=O)N1CCC(C)C (stereo not shown) | -2.19%
19 | COCCNC(=O)c1cn(C)c2ccc(S(=O)(=O)N3CCCCC3)cc2c1=O | 11.1%
20 | CC[C@]12C=CCN3CCC4(c5cc(Br)c(OC)cc5N(C)C4[C@@](O)(C(=O)OC)[C@@H]1OC(C)=O)C32 (stereo partly shown) | 7.6%
21 | CCN(CC)CCN(C(=O)c1ccc(Br)s1)c1nc2cc3c(cc2s1)OCO3.Cl | -12%
22 | Cc1ccccc1NC(=O)c1[nH]cnc1C(=O)NN | 9.21%
23 | Cl.c1ccc(OCCN2C3=NCCN3c3ccccc32)cc1 | -73.3%
24 | COc1nc(NC2CCCCC2)nc(N2CCCCCC2)n1 | 4.84%

Row | SMILES | hERG current change (%, negative = inhibition) at 10uM
25 | Cc1cc(C)cc(OCC(=O)OCC(=O)c2c(N)n(C)c(=O)n(C)c2=O)c1 | -5.06%
26 | CC(C)NC(=O)C1CCN(C2CCN(Cc3ccc4cccc(F)c4n3)CC2)CC1 | -38.6%
27 | Cc1ccc(S(=O)(=O)N2CCN(C(=O)COC(=O)c3ccccc3Cl)CC2)c(C)c1 | -12.5%
28 | Cc1cccc(-n2c(SCC(=O)NC3CCCC3)nnc2-c2ccoc2C)c1 | -83.2%
29 | CC(C)CCNC(=O)C1CC2Cn3c(nc4cc(Cl)c(Cl)cc43)C2N1C (stereo not shown) | -56%
30 | COc1ccc(OC)c(S(=O)(=O)n2ccnc2C)c1 | 0.0552%
31 | NC(=O)c1cccnc1Oc1cccc(Cl)c1 | 11.8%
32 | CN(CC1CCN(CCc2cccc(C(F)(F)F)c2)CC1)C(=O)c1ccccc1 | -68.5%
33 | O=C(Nc1cccnc1Cl)C1CCCN(c2ncnc3c2nc2n3CCCCC2)C1 (stereo not shown) | -42%
34 | COc1cc(CCN)ccc1O.Cl | 15.1%
35 | O=C(Oc1ccc2c3c(c(=O)oc2c1)CCCC3)c1cccs1 | -4.43%
36 | COC(=O)c1cc(N2CCNCC2)nc2ccccc12.Cl | -17%
37 | COc1ccc(C(=O)NCCN2CCN(C(=O)c3ccc(OC)c(OC)c3)CC2)cc1OC | 14.5%
38 | CC(C)CCNC(=O)NC(=O)CSc1nnc2ccccn12 | 15.6%
39 | Cc1nnc(SCC(=O)NC2CCCCC2)s1 | 10.7%
40 | CCn1c(SC)nnc1-c1ccc(S(=O)(=O)N2CCCCC2)cc1 | -12.1%
41 | COc1cc(/C=C2\CCC(C3CCCC3)C2=O)cc(OC)c1OC (stereo not shown) | 9.98%
42 | C=C(C)Cn1c(SCCCO)nc2c1c(=O)[nH]c(=O)n2C | -4.83%
43 | CC(=O)n1cc([C@H]2C=C(C(=O)Nc3ccccc3)O[C@@H](OCc3ccc(CO)cc3)C2)c2ccccc21 | -2.85%
44 | CC(=O)Nc1ccc(/C=N/NC(=O)CCN2CCN(c3ccccc3)CC2)cc1 | -2.3%
45 | Cc1ccc(OCCSc2nnc(NC(=O)c3ccco3)s2)cc1 | -1.66%
46 | O=C(N/N=C/c1ccc(OC(=O)c2cccc(Br)c2)cc1)c1cccnc1 | 11.4%
47 | O=[N+]([O-])c1ccc(-n2nnnc2-c2ccccc2)cc1 | -21.3%
48 | Cc1ccc(-n2cc(C(=O)c3ccccc3O)cn2)cc1 | 19.8%

Row | SMILES | hERG current change (%, negative = inhibition) at 10uM
49 | COc1ccc(/C=C/C(=O)NCC(=O)N2CCC(N(C)CCN3CCOCC3)CC2)cc1OC | 14.7%
50 | COc1cccc(-c2nc(N3CCN(c4ccccc4)CC3)c3ccccc3n2)c1O | 0.912%
51 | CC(C)c1nc(N2CCN(C(=O)c3ccccc3)CC2)c(C#N)c2c1COC(C)(C)C2 | -40.8%
52 | CCc1ccc2c(c1)c1nc(C)sc1n2CC | -5.89%
53 | c1cncc(CNc2ncnc3sccc23)c1 | 17.8%
54 | O=C1NC2(CCc3ccccc3C2)C(=O)N1CCOc1cccc(Cl)c1 (stereo not shown) | -51.1%
55 | O=C(CSc1nnc(-c2ccncc2)n1Cc1ccco1)N1c2ccccc2Sc2ccc(Cl)cc21 | -2.92%
56 | CCN1CCN(c2ccc(NC(=O)c3ccc4c(c3)OCO4)cc2)CC1 | -54.5%
57 | CC(=O)Nc1ccc(CN2CCN(CCc3ccccc3)C(CCO)C2)cc1 (stereo not shown) | -51.8%
58 | O=C(CNC(=O)c1ccco1)OCc1c(F)cccc1Cl | -5.42%
59 | CNCCCC1c2ccccc2C=Cc2ccccc21.Cl | 13.2%
60 | O=C(NCCc1ccc(Cl)cc1)C1CCN(S(=O)(=O)c2ccc(-n3cnnn3)cc2)CC1 | -69%
61 | Cc1sc2nc(C(C)C)nc(SCC(=O)NCc3ccco3)c2c1C | 2.82%
62 | Cn1c(CNc2ccccn2)c(C#N)c2ccccc21 | -6.94%
63 | Cc1cccc(CCNC(=O)C2CCCN(c3cnccn3)C2)c1 (stereo not shown) | -11.5%
64 | Cn1c(-c2cccc([N+](=O)[O-])c2)cnc1NCc1cccc([N+](=O)[O-])c1.O=C(O)C(=O)O | -77.8%
65 | CN(C)C=NC(=O)c1ccc(N2CCN(c3ncc(C(F)(F)F)cc3Cl)CC2)cc1 | 7.74%
66 | O=C(CCNC(=O)c1ccccc1)NCCCc1ccccc1 | 6.54%
67 | Cc1cc(=O)[nH]c(SCC(=O)Nc2ccc(S(=O)(=O)N3CCOCC3)cc2)n1 | -3.3%
68 | Cc1ccc(SCCN2CCC(NC(=O)OCc3ccccc3)CCC2=O)cc1 (stereo not shown) | -50.1%
69 | Cc1cccc(C)c1-n1ncc(C(=O)NC2CCCC2)c1C1CCNCC1 | 18.9%
70 | COc1ccc(-c2cc(C3CCN(C(=O)OC(C)(C)C)CC3)[nH]n2)cc1 | -26.4%
71 | COc1cccc(N(CC(=O)NCCN2CCOCC2)S(=O)(=O)c2ccccc2)c1 | -4.96%
72 | CCOc1ccc(/C=N/NC(=O)c2ccc(O)cc2)cc1CN1CC2CC(C1)c1cccc(=O)n1C2 (stereo not shown) | 4.7%

Row | SMILES | hERG current change (%, negative = inhibition) at 10uM
73 | CCc1nn(CC(=O)NCCCN(Cc2ccccc2)C(C)C)c(=O)c2cc3sccc3n12 | -43.8%
74 | O=C(CN1CCN(Cc2ccccc2Cl)CC1)N/N=C/c1ccccn1 | -25.8%
75 | O=C(Nc1c(C(=O)N2CCOCC2)oc2ccccc12)c1ccccc1Cl | 0.111%
76 | O=C(NCCc1ccccc1)C(=O)NCC1CCCN1S(=O)(=O)c1cccs1 (stereo not shown) | -22.7%
77 | Cc1cccc(C(CC(=O)N2CCCC2)c2ccccc2)c1O (stereo not shown) | -19.4%
78 | Cc1ccc(SCCC(=O)Nc2ccccc2Br)cc1 | 12.8%
79 | CCOc1cc(C=O)cc(Br)c1OCC(N)=O | 2.71%
80 | Cc1ccc(S(=O)(=O)NC(C)(C)CN2CCCCC2)cc1 | 3.77%
81 | CCn1cc(CN2CCC(n3nccc3NC(=O)c3ccccc3C)CC2)c(C)n1 | -37.9%
82 | CN(CC(=O)Nc1ccccc1Br)C(=O)C1CCN(C(=O)c2ccc(Cl)cc2)CC1 | -50.1%
83 | CCOC(=O)N1CCN(C(=O)C2CC(=O)N(c3ccccc3)C2)CC1 (stereo not shown) | 5.31%
84 | CCc1ccc2c(CN3CCN(Cc4ccccc4)CC3)cc(=O)oc2c1 | -79.7%
85 | CCOC(=O)c1ccc(OCCOc2ccccc2C)cc1 | 24%
86 | O=C(NCc1ccccn1)C1CCCN(Cc2cnn(-c3ccccc3)c2-n2cccc2)C1 (stereo not shown) | -24.5%
87 | CN1C(=O)C(C)(C)c2cc(S(=O)(=O)N3CCCC(C(=O)NCc4ccccc4Cl)C3)ccc21 (stereo not shown) | 2.18%
88 | O=C(NCCCn1ccnc1)c1cc(-c2ccc(Br)cc2)on1 | -51.6%
89 | CCN1CCN(c2ccc(S(=O)(=O)N3CCCCC3)cc2NC(=O)c2cccc(C(F)(F)F)c2)CC1 | -46.7%
90 | Clc1ccc(Cl)c(OCCCCN2CCCCC2)c1 | -59.2%
91 | Cc1sc2nc(C3CC3)nc(N3CCN(S(=O)(=O)c4ccc(F)cc4)CC3)c2c1C | -0.18%
92 | CC(=O)Nc1ccc(S(=O)(=O)N2CCN(c3nc(C)cc(C)n3)CC2)cc1 | 5.68%
93 | COc1ccc(-c2nnc(SCC(=O)Nc3sc4c(c3C#N)CCCC4)n2-c2ccccc2)cc1 | 15.4%
94 | Cc1[nH]c(C)c(S(=O)(=O)N2CCN(c3ccccc3)CC2)c1C(=O)N1CCCC1 | -10.4%
